# Measured values reported in PubChem BioAssay AID1159580 (chemical genetic matrix, 2015).
# About 2,000 (36%) of roughly 5,500 compounds were called active. Inconclusive results (about 18%) are left out. The list shows a part of the results. Values without a mark were called inactive. Cut-off read from the data, not from the text of the source: active = normalized growth mostly below about 0.91 (no sharp cut-off); inconclusive = no clear call, values can overlap the other calls; inactive = mostly above about 0.92.
# Assay: chemical genetic growth profiling, strain panel (AID 1159580);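 note: tested at 20 µM; growth read once vehicle control cultures reached saturation at 30 °C; 1 = growth at the plate median or of vehicle wells; lower values mean less growth of the strain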
# Conditions: S. cerevisiae deletion strains, growth OD
# [1] = locus YDL101C, strain DUN1, active compounds read low
# [2] = locus YHR030C, strain SLT2, active compounds read low
# [3] = locus YAR019C, strain CDC15, active compounds read low
# [4] = locus YBL105C, strain PKC1, active compounds read low
# [5] = locus YBR135W, strain CKS1, active compounds read low
# [6] = locus YBR136W, strain MEC1, active compounds read low
# [7] = locus YBR160W, strain CDC28, active compounds read low
# [8] = locus YDL017W, strain CDC7, active compounds read low
# [9] = locus YDL028C, strain MPS1, active compounds read low
# [10] = locus YDL108W, strain KIN28, active compounds read low
# [11] = locus YDL132W, strain cdc53, active compounds read low
# [12] = locus YDL214C, strain PRR2, active compounds read low
# [13] = locus YDR052C, strain DBF4, active compounds read low
# [14] = locus YDR054C, strain cdc34, active compounds read low
# [15] = locus YDR226W, strain ADK1, active compounds read low
# [16] = locus YDR477W, strain SNF1, active compounds read low
# [17] = locus YER123W, strain YCK3, active compounds read low
# [18] = locus YER133W, strain GLC7, active compounds read low
# [19] = locus YFL009W, strain cdc4, active compounds read low
# [20] = locus YFL029C, strain CAK1, active compounds read low
# [21] = locus YFR003C, strain YPI1, active compounds read low
# [22] = locus YFR019W, strain FAB1, active compounds read low
# [23] = locus YFR028C, strain CDC14, active compounds read low
# [24] = locus YGR040W, strain KSS1, active compounds read low
# [25] = locus YGR052W, strain FMP48, active compounds read low
# [26] = locus YGR092W, strain DBF2, active compounds read low
# [27] = locus YHR079C, strain IRE1, active compounds read low
# [28] = locus YHR082C, strain KSP1, active compounds read low
# [29] = locus YHR205W, strain SCH9, active compounds read low
# [30] = locus YIL147C, strain SLN1, active compounds read low
# [31] = locus YJL095W, strain BCK1, active compounds read low
# [32] = locus YJL128C, strain PBS2, active compounds read low
# [33] = locus YJL157C, strain FAR1, active compounds read low
# [34] = locus YJR016C, strain ILV3, active compounds read low
# [35] = locus YJR066W, strain TOR1 (second series), active compounds read low
# [36] = locus YJR066W, strain TOR1, active compounds read low
# [37] = locus YKL048C, strain ELM1, active compounds read low
# [38] = locus YKL067W, strain YNK1, active compounds read low
# [39] = locus YKL101W, strain HSL1, active compounds read low
# [40] = locus YKL193C, strain SDS22, active compounds read low
# [41] = locus YKL203C, strain TOR2, active compounds read low
# [42] = locus YLR113W, strain HOG1, active compounds read low
# [43] = locus YLR133W, strain CKI1, active compounds read low
# [44] = locus YLR403W, strain SFP1, active compounds read low
# [45] = locus YML070W, strain DAK1, active compounds read low
# [46] = locus YMR001C, strain CDC5, active compounds read low
# [47] = locus YMR205C, strain PFK2 (second series), active compounds read low
# [48] = locus YMR277W, strain FCP1, active compounds read low
# [49] = locus YNL006W, strain LST8, active compounds read low
# [50] = locus YNL020C, strain ARK1, active compounds read low
# [51] = locus YNL161W, strain CBK1, active compounds read low
# [52] = locus YNL183C, strain NPR1, active compounds read low
# [53] = locus YNL207W, strain RIO2, active compounds read low
# [54] = locus YNL222W, strain SSU72, active compounds read low
# [55] = locus YNL307C, strain MCK1 (second series), active compounds read low
# [56] = locus YOL078W, strain AVO1, active compounds read low
# [57] = locus YOL136C, strain PFK27, active compounds read low
# [58] = locus YOR061W, strain CKA2, active compounds read low
# [59] = locus YOR119C, strain RIO1, active compounds read low
# [60] = locus YOR231W, strain MKK1, active compounds read low
# [61] = locus YOR329C, strain SCD5, active compounds read low
# [62] = locus YPL031C, strain PHO85, active compounds read low
# [63] = locus YPL153C, strain RAD53, active compounds read low
# [64] = locus YPL204W, strain HRR25, active compounds read low
# [65] = locus YPL209C, strain IPL1, active compounds read low
# [66] = locus YPL256C, strain CLN2, active compounds read low
# [67] = locus YPR025C, strain CCL1, active compounds read low
# [68] = locus YPR106W, strain ISR1, active compounds read low
# [69] = locus YPR111W, strain DBF20, active compounds read low
# [70] = strain NNK1, active compounds read low
# [71] = strain TSCII, active compounds read low
smiles,measurement,setting,value
COc1ccccc1N1CC(C)(C)C(=O)N(C(=O)c2c(F)cccc2Cl)C1=S,normalized growth,"locus YAL013W, strain DEP1, active compounds read low",1.02
same,normalized growth,"locus YBR229C, strain ROT2, active compounds read low",1.02
same,normalized growth,"locus YCL061C, strain MRC1, active compounds read low",1.02
same,normalized growth,[1],1.03
same,normalized growth,"locus YDR150W, strain NUM1, active compounds read low",0.933
same,normalized growth,"locus YEL061C, strain CIN8, active compounds read low",0.985
same,normalized growth,"locus YGR078C, strain PAC10, active compounds read low",1.02
same,normalized growth,[2],1.01
same,normalized growth,"locus YHR087W, strain rtc3, active compounds read low",0.986
same,normalized growth,"locus YJL187C, strain SWE1, active compounds read low",1.02
same,normalized growth,"locus YJR043C, strain POL32, active compounds read low",1.03
same,normalized growth,"locus YJR075W, strain HOC1, active compounds read low",1
same,normalized growth,"locus YKL190W, strain CNB1, active compounds read low",1
same,normalized growth,"locus YLR039C, strain RIC1, active compounds read low",0.862
same,normalized growth,"locus YLR058C, strain SHM2 (second series), active compounds read low",0.995
same,normalized growth,"locus YLR085C, strain ARP6, active compounds read low",0.984
same,normalized growth,"locus YLR262C, strain YPT6, active compounds read low",0.86
same,normalized growth,"locus YML094W, strain GIM5, active compounds read low",1
same,normalized growth,"locus YMR219W, strain ESC1, active compounds read low",1.02
same,normalized growth,"locus YMR263W, strain SAP30, active compounds read low",0.954
same,normalized growth,"locus YNL128W, strain TEP1, active compounds read low",1.02
same,normalized growth,"locus YNL153C, strain GIM3, active compounds read low",1
same,normalized growth,"locus YNL298W, strain CLA4 (second series), active compounds read low",1.01
same,normalized growth,"locus YNL322C, strain KRE1, active compounds read low",1.01
same,normalized growth,"locus YNR030W, strain Alg12, active compounds read low",1
same,normalized growth,"locus YPL055C, strain LGE1, active compounds read low",0.899
same,normalized growth,"locus YPL241C, strain CIN2, active compounds read low",1.01
same,normalized growth,"locus YPR135W, strain CTF4, active compounds read low",0.985
O=C(Nc1cc(Cl)cc(Cl)c1)c1cc(Cl)ccc1O,normalized growth,[3],0.93
same,normalized growth,[4],0.94
same,normalized growth,[5],0.922
same,normalized growth,[6],0.943
same,normalized growth,[7],0.934
same,normalized growth,[8],0.936
same,normalized growth,[9],0.94
same,normalized growth,[1],0.981
same,normalized growth,[10],0.924
same,normalized growth,[11],0.917
same,normalized growth,[12],0.785
same,normalized growth,[13],0.91 (active)
same,normalized growth,[14],0.921
same,normalized growth,[15],0.973
same,normalized growth,[16],0.838
same,normalized growth,[17],0.75
same,normalized growth,[18],0.74
same,normalized growth,[19],0.924
same,normalized growth,[20],0.923
same,normalized growth,[21],0.935
same,normalized growth,[22],0.83
same,normalized growth,[23],0.928
same,normalized growth,[24],0.836
same,normalized growth,[25],0.785
same,normalized growth,[26],0.321 (active)
same,normalized growth,[2],0.799 (active)
same,normalized growth,[27],0.584
same,normalized growth,[28],0.853
same,normalized growth,[29],0.504 (active)
same,normalized growth,[30],0.94
same,normalized growth,[31],0.751
same,normalized growth,[32],0.917
same,normalized growth,[33],0.648 (active)
same,normalized growth,[34],0.924
same,normalized growth,[35],0.668
same,normalized growth,[36],0.705
same,normalized growth,[37],0.802 (active)
same,normalized growth,[38],0.759
same,normalized growth,[39],0.827
same,normalized growth,[40],0.93
same,normalized growth,[41],0.818
same,normalized growth,[42],0.844 (active)
same,normalized growth,[43],0.779
same,normalized growth,[44],0.642 (active)
same,normalized growth,[45],0.805
same,normalized growth,[46],0.93
same,normalized growth,[47],0.784
same,normalized growth,[48],0.927
same,normalized growth,[49],0.923
same,normalized growth,[50],0.68 (active)
same,normalized growth,[51],0.936
same,normalized growth,[52],0.899
same,normalized growth,[53],0.939
same,normalized growth,[54],0.924
same,normalized growth,[55],0.615 (active)
same,normalized growth,[56],0.925
same,normalized growth,[57],0.797
same,normalized growth,[58],0.693
same,normalized growth,[59],0.858
same,normalized growth,[60],0.843
same,normalized growth,[61],0.939
same,normalized growth,[62],0.823
same,normalized growth,[63],0.801
same,normalized growth,[64],0.722
same,normalized growth,[65],0.925
same,normalized growth,[66],0.836 (active)
same,normalized growth,[67],0.936
same,normalized growth,[68],0.956
same,normalized growth,[69],0.95
same,normalized growth,[70],0.965
same,normalized growth,[71],0.938
O=C(Nc1ccc(F)cc1F)c1cc(Cl)ccc1O,normalized growth,[3],0.935
same,normalized growth,[4],0.933
same,normalized growth,[5],0.943
same,normalized growth,[6],0.94
same,normalized growth,[7],0.945
same,normalized growth,[8],0.935
same,normalized growth,[9],0.937
same,normalized growth,[1],0.979
same,normalized growth,[10],0.936
same,normalized growth,[11],0.97
same,normalized growth,[12],0.876
same,normalized growth,[13],0.926
same,normalized growth,[14],0.928
same,normalized growth,[15],0.931
same,normalized growth,[16],0.947
same,normalized growth,[17],0.864
same,normalized growth,[18],0.9
same,normalized growth,[19],0.923
same,normalized growth,[20],0.941
same,normalized growth,[21],0.929
same,normalized growth,[22],0.933
same,normalized growth,[23],0.925
same,normalized growth,[24],0.952
same,normalized growth,[25],1
same,normalized growth,[26],0.683
same,normalized growth,[2],0.927
same,normalized growth,[27],0.845
same,normalized growth,[28],0.989
same,normalized growth,[29],0.694
same,normalized growth,[30],0.938
same,normalized growth,[31],0.877
same,normalized growth,[32],0.918
same,normalized growth,[33],0.827
same,normalized growth,[34],0.939
same,normalized growth,[35],0.952
same,normalized growth,[36],1.03
same,normalized growth,[37],0.935
same,normalized growth,[38],0.884
same,normalized growth,[39],0.961
same,normalized growth,[40],0.941
same,normalized growth,[41],1.03
same,normalized growth,[42],0.98
same,normalized growth,[43],0.889
same,normalized growth,[44],0.708
same,normalized growth,[45],0.936
same,normalized growth,[46],0.94
same,normalized growth,[47],0.901
same,normalized growth,[48],0.952
same,normalized growth,[49],0.938
same,normalized growth,[50],0.84
same,normalized growth,[51],0.934
same,normalized growth,[52],1.02
same,normalized growth,[53],0.944
same,normalized growth,[54],0.939
same,normalized growth,[55],0.857
same,normalized growth,[56],0.939
same,normalized growth,[57],0.909
same,normalized growth,[58],0.89
same,normalized growth,[59],1.01
same,normalized growth,[60],0.996
same,normalized growth,[61],0.939
same,normalized growth,[62],0.928
same,normalized growth,[63],0.922
same,normalized growth,[64],0.915
same,normalized growth,[65],0.937
same,normalized growth,[66],0.927
same,normalized growth,[67],0.945
same,normalized growth,[68],0.94
same,normalized growth,[69],0.947
same,normalized growth,[70],0.965
same,normalized growth,[71],0.934
